Our source for the Potency, outcome and max response values is PubChem BioAssay (NCATS).

The nature of test [1]: qHTS to identify inhibitors of the type 1 interferon - major histocompatibility complex class I in skeletal muscle: primary screen against the NCATS LOPAC collection (AID 1347405).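 Also: human myoblasts with HiBiT tag on endogenous HLA-B stimulated by IFN-beta; lytic HiBiT luminescence reporting HLA-B protein level; % is scaled to controls: 0 for no effect and ±100 for the full control effect.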 The procedure, abridged:
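First, engineered myoblasts carrying HLA-B-HiBiT were seeded in medium lacking dexamethasone with 4 ng/ml IFN-beta. After 1 hr, compounds were pinned in (top 46 uM final, 7 points). After 24 hrs at 37 C, luminescence was measured following 10 min lysis.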

A short description of test [2]: qHTS to identify inhibitors of the type 1 interferon - major histocompatibility complex class I in skeletal muscle: primary screen against the NCATS Pharmaceutical Collection (AID 1347407).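 Also: luminescence of HiBiT knocked into endogenous HLA-B as interferon-induced MHC class I level; % is scaled to controls: 0 for no effect and ±100 for the full control effect.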 In a few lines:
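Luminescence from HiBiT-tagged endogenous HLA-B*08:01 served as the read-out of IFN-beta-induced MHC class I in CRISPR-engineered C25cl48 myoblasts. Cells received 4 ng/ml IFN-beta plus compound (high final 46 uM, […]) for 24 h.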

Test [3] can be described thus: qHTS for inhibitors of adenylyl cyclases using a fission yeast platform: a pilot screen against the NCATS LOPAC library (AID 1347410).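 Also: plate controls were DMSO vehicle for no effect and DPI positive control for full effect.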 The procedure, abridged: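 Fission yeast qHTS: CHP2027 cells (AC9-GNAS-PDE4D2, fbp1-GFP), 5x10^6 cells/mL working density, EMM + His/Lys/Ura; LOPAC at up to 57 µM final; 18 h dark, 30C; GFP by laser cytometry. DPI positive control, DMSO vehicle.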
On the technique in general: In qHTS, concentration-response curves come from the screen itself.

The target in test [4] is Protein phosphatase 1D (Homo sapiens) (UniProt O15297). Briefly: RapidFire Mass Spectrometry qHTS Assay for Modulators of WT P53-Induced Phosphatase 1 (WIP1) (AID 1347424).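 Also: series mostly up to about 63 µM; plate controls were DMSO wells for no effect and GSK830371 inhibitor control at 10 µM for full effect.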 The procedure, abridged:
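RapidFire MS readout of dephosphorylated VEPPL-S-QETFS product, with 1 uM isotope-labelled peptide standard. Reaction: 10 nM WIP1, 2 uM phosphopeptide substrate, 5 min, room temperature, after 1 h compound preincubation; stopped with 0.5% formic acid.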

For test [5] the target is unchanged. Briefly: Rhodamine-PBP qHTS Assay for Modulators of WT P53-Induced Phosphatase 1 (WIP1) (AID 1347425). Also: % of control where 0% means no effect. In a few lines:
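WIP1 (5 nM final) was preincubated with compound for 1 hour at room temperature. It then dephosphorylated 10 uM VEPPL-pS-QETFS peptide in Tris-HCl pH 7.5 with 30 mM MgCl2. Released Pi was detected by 10 uM Rh-PBP fluorescence (ex 525/em 598 nm) read at 1-min intervals for 11 min, as delta f1 - f0.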

Test [6] in a line: Validation qHTS assay for inhibitors of Activation Induced Cytidine Deaminase (AID): UDG Counterscreen signal (AID 1347427). Also: 0% is about no effect. The procedure, abridged:
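Fluorescence at 560 nm excitation, 665 nm emission reports UDG signal after 250 mM NaOH (2x) addition and 30 min. Enzymes (AID 1 uM, UDG 2 U/mL, at 4/3x) preincubated 10 min with compound, then 4 h with 4x 250 nM DJC20/DJC23 substrate at room temperature.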

Test [7] has as its target Single-stranded DNA cytosine deaminase (Homo sapiens) (UniProt Q9GZX7). Briefly: Validation qHTS assay for inhibitors of Activation Induced Cytidine Deaminase (AID): AID signal (AID 1347429). Also: % is scaled to controls: 0 for no effect and ±100 for the full control effect. The procedure, abridged:
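Steps: dispense AID with UDG; pin-transfer compound up to 114 uM final; add DJC20/DJC23 substrate and hold 4 hr at room temperature; add NaOH, hold 30 min; read FRET signal (540/590 nm).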

Test [8] in a line: Primary qHTS for inhibitors of La Crosse Virus (LACV) - induced cell death in SH-SY5Y cells (AID 1508616).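 Also: top concentration of the series differs between compounds; 0% = infected DMSO wells and 100% = uninfected DMSO wells; higher means more rescue of cells from virus-induced death.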 The procedure, abridged: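 SH-SY5Y, 6000 cells/well; cpd via pin tool in DMSO; LACV 0.01 MOI; 6 d 37C 5% CO2; ATPLite, 5 min RT; luminescence normalized to ±virus DMSO controls.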
The target of test [9] is Calcium and integrin-binding protein 1 (Homo sapiens) (UniProt Q99828). Briefly: Validation qHTS for Identification of Calcium Integrin Binding protein 1 (CIB1) Competitor (AID 1508618). Also: % is scaled to controls: 0 for no effect and ±100 for the full control effect. In a few lines:
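Fluorescence polarization with 1 uM CIB1-GST and 100 nM FITC-alphaIIb peptide in HEPES pH 7.4, NaCl, 5 mM CaCl2, Tween20. Compounds at up to 114 uM final, preincubated with protein 15 min; read after 15 min more at RT.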

Test [10] has the same target. Briefly: Primary qHTS for Identification of Calcium Integrin Binding Protein 1 (CIB1) Competitor (AID 1508620). The procedure, abridged:
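Fluorescence polarization competition: GST-tagged CIB1 (1 uM final) preincubated with compound 15 min at room temperature, then FITC-labelled alphaIIb peptide (100 nM final) added. After 15 min at room temperature, polarization read at Ex 480/Em 540.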

The nature of test [11]: Primary qHTS for small molecule stabilizers of the endoplasmic reticulum resident proteome: Secreted ER Calcium Modulated Protein (SERCaMP) assay (AID 1508630). Also: % is scaled to controls: 0 for no effect and ±100 for the full control effect. In a few lines:
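The SH-SY5Y reporter protocol was run at 3 concentrations up to 38.3 uM (primary) or 11 concentrations (follow-up): 16 h compound, 100 nM thapsigargin for 4 h, then extracellular luciferase luminescence.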

Test [12] addresses Cytochrome P450 2D6 (Homo sapiens) (UniProt P10635). Briefly: Cytochrome P450 family 2 subfamily D member 6 (CYP2D6) small molecule antagonists: luciferase biochemical (cell-free) qHTS assay (AID 1645840; active = well fitted curve in the direction sought with a large enough effect in the repeat runs; an effect the other way counts as inactive or inconclusive; also: nearly all actives have a fitted effect of over 55% in size; also: potency is read from the fitted curve at half-maximal effect). The procedure, abridged:
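P450-Glo CYP2D6 system: proluciferin substrate converted by enzyme to luciferin, read by luminescence proportional to activity. Enzyme-substrate mix with compound 10 min at room temperature, then NADPH regeneration 1 h before detection reagent.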

The target of test [13] is Cytochrome P450 2C9 (Homo sapiens) (UniProt P11712). Briefly: Cytochrome P450 family 2 subfamily C member 9 (CYP2C9) small molecule antagonists: luciferase biochemical (cell-free) qHTS assay (AID 1645842; active = well fitted curve in the direction sought with a large enough effect in the repeat runs; an effect the other way counts as inactive or inconclusive; also: series mostly up to about 57 µM; % is scaled to controls: 0 for no effect and ±100 for the full control effect; nearly all actives have a fitted effect of over 55% in size). In a few lines: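 P450-Glo CYP2C9 system: proluciferin substrate with enzyme in mix containing 0.4% BSA, 10 min at room temperature, then NADPH regeneration solution added and incubated 1 h at 37C. Detection reagent stopped reaction; luminescence read after 20 min as RLU.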
Chain of Cytochrome P450 2C9 (Homo sapiens) (P11712 whole entry, looked up): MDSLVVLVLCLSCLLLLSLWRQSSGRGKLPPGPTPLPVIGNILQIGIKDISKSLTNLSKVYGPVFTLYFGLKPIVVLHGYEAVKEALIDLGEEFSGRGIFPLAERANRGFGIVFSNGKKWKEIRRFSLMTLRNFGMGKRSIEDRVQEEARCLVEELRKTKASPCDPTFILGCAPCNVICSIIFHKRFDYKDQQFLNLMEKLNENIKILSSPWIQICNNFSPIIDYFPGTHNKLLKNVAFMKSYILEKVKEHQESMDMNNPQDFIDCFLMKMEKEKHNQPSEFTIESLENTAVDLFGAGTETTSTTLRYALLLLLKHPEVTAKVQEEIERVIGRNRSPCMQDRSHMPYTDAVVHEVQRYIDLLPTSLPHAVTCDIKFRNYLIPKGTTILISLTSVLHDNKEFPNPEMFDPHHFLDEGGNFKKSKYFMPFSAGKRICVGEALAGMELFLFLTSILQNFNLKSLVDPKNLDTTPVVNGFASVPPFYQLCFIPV

A further test addresses Papain (Carica papaya) (UniProt P00784). Briefly: Primary qHTS assay for inhibitors of the protease papain (AID 1645873).
The nature of test [14]: Primary qHTS for inhibitors of nuclear receptor binding SET domain protein 2 (NSD2) in an isogenic RCH-ACV NSD2 p.E1099K mutant (9B) (AID 1645876). Also: nearly all actives have a fitted effect of over 70% in size.
Test [15] is described as follows: A High-Content qHTS Against Drug Library for the Identification of Small Molecules that Inhibit DYT1 Early Onset Primary Dystonia-Associated Cell Pathology (AID 1645839; calls by dose curve; also: series mostly up to about 46 µM). The procedure, abridged:
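Cells were seeded and left for 24 h, then dosed with compound alongside tetracycline induction of mutant EGFP-TorsinA. They were incubated for 48 h, fixed in 4% paraformaldehyde, permeabilized and imaged for mislocalization (%pathology) and cell count.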

The nature of test [16]: Cell Viability qHTS for small molecule stabilizers of the endoplasmic reticulum resident proteome (AID 1508629). Particulars: cell viability counter-screen, 100 nM thapsigargin for final 4 h.
The nature of test [17]: qHTS to identify inhibitors of the type 1 interferon - major histocompatibility complex class I in skeletal muscle: primary screen against the NCATS Mechanism Interrogation Plate v5.0 (MIPE) Libary (AID 1347411).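 Also: plate controls were vehicle for no effect and reference inhibitor for full effect; nearly all actives have a fitted effect of over 65% in size.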 The procedure, abridged:
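Seed engineered human myoblasts (HLA-B HiBit) in medium without dexamethasone containing 4 ng/ml IFN-beta; after 1 hr add compound titrations (top 46 uM final). Incubate 24 hrs at 37 C, lyse 10 min with HiBiT reagent, read luminescence.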

A number with no mark means an inactive call. Inconclusive results are not listed. Activity calls are given as the source filed them. Unless noted, calls follow the shape of the dose curve; as a rule, active = well fitted curve in the direction sought with a large enough effect; inconclusive = small, poorly fitted or top-dose-only effect, or another doubt; inactive = no such curve, though single readings can be large; an effect the other way counts as inactive or inconclusive.

Chain of Single-stranded DNA cytosine deaminase (Homo sapiens) (Q9GZX7 whole entry, looked up): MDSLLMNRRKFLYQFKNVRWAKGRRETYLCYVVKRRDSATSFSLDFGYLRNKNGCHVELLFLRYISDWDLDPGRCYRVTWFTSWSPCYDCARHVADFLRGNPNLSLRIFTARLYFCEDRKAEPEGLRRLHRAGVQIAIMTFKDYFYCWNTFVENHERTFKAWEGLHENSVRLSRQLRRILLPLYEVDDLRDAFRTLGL
Chain of Cytochrome P450 2D6 (Homo sapiens) (P10635 whole entry, looked up): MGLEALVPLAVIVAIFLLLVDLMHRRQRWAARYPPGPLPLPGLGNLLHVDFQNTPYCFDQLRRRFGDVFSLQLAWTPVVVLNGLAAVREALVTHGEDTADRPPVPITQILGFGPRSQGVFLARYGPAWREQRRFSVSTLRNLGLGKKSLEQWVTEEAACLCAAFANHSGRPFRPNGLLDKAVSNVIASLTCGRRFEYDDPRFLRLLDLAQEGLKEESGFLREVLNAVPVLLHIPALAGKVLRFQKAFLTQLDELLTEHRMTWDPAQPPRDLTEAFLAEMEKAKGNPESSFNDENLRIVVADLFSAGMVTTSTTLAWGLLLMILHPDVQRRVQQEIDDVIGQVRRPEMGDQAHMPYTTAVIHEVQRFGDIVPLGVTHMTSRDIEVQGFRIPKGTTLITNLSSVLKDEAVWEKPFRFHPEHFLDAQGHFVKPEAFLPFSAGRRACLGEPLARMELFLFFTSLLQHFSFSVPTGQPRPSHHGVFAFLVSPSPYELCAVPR
Chain of Papain (Carica papaya) (P00784 whole entry, looked up, the tested form may be a part): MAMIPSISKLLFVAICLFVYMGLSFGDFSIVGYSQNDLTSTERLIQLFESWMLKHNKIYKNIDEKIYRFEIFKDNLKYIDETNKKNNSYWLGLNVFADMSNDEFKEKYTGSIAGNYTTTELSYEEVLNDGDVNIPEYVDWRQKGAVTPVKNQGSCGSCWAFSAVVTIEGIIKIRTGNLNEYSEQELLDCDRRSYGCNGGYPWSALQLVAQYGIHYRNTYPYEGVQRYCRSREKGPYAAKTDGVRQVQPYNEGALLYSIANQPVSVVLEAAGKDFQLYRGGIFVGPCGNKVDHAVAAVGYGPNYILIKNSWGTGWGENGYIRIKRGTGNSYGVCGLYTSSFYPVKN
Chain of Protein phosphatase 1D (Homo sapiens) (O15297 whole entry, looked up): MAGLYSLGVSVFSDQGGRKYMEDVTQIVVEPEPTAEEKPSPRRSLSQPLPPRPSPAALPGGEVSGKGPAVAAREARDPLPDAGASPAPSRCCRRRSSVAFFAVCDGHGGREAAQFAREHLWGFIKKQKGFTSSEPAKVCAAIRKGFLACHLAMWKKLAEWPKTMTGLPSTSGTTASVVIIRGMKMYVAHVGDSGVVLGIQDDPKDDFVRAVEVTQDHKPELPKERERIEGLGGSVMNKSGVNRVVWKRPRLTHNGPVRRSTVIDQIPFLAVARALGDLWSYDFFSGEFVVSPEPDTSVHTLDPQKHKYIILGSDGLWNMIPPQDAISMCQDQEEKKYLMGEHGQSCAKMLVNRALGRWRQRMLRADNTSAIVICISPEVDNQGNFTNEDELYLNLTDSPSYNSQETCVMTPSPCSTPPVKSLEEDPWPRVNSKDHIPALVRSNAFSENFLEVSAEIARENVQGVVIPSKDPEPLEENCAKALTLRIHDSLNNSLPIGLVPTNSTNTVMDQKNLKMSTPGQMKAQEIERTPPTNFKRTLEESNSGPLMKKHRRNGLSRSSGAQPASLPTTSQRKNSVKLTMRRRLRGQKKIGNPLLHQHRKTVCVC
Chain of Calcium and integrin-binding protein 1 (Homo sapiens) (Q99828 whole entry, looked up): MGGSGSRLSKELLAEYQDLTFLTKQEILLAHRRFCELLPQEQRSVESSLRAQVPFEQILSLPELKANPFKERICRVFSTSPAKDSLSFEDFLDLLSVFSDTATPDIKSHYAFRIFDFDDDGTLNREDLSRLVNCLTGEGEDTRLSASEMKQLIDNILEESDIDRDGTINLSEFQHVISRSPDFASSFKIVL

As for `CC[N+](C)(C)c1cccc(O)c1`, the Potency entry in test [1], in test [2], in test [4], in [7], in test [8] and in test [10] was “inactive” throughout. Further, the Potency entry (in [11]; in [12]; in test [13]; with Papain (Carica papaya); in test [14]) was “inactive” in each case. Also, the result in [3], in test [5], in test [6] and in test [9] was inactive.
Consider `NC/C=C/C(=O)O`, for which the Potency entry in test [1], in test [2], in [4], in test [7], in test [8] and in [10] was “inactive” throughout. Also, the Potency result (in [11]; in test [15]; in test [12]; in [13]; with Papain (Carica papaya); in test [14]) was “inactive” in each case. Further, the compound was classed as inactive in [3], in [5], in test [6] and in [9].
As for `c1cc(CN2CCCCC2)cc(OCCCNc2nc3ccccc3s2)c1`, the Potency result in test [1], in test [2], in test [4], in test [7], in test [8] and in test [10] was “inactive” throughout. The Potency result (in test [13]; in the test with Papain (Carica papaya)) was “inactive” each time. Moreover, the result in test [3], in [5], in [6] and in [9] was inactive. Besides, in test [16], the max response is -7.44%. The Potency in [12] was 1.74 µM (active).
Turning to `CCCN(CCC)C(=O)C(CCC(=O)O)NC(=O)c1ccccc1` (stereo not given), the Potency result in test [1], in test [2], in test [17], in [4], in test [7] and in [8] was “inactive” each time. Also, the Potency entry (in test [10]; in test [11]; in test [15]; in test [12]; in test [13]; in the test with Papain (Carica papaya)) was “inactive” throughout. Besides, the Potency result in test [14] is “inactive”. Moreover, the outcome in test [3], in test [5] and in test [9] was inactive.
`CN(C)CCCN1c2ccccc2Sc2ccccc21`: the Potency result in [1], in test [2], in [4], in test [7], in test [8] and in [10] was “inactive” each time. In addition, the Potency result with Papain (Carica papaya) is “inactive”. The compound was classed as inactive in [3], in [5], in [6] and in [9]. For the same compound, the max response in test [16] was -13.5%.
In the case of `CC(=O)OC(C)C[N+](C)(C)C` (stereo not given), the Potency result in test [1], in test [2], in [4], in [7], in test [8] and in test [10] was “inactive” in each case. Also, the Potency result (in [11]; in [13]; with Papain (Carica papaya); in test [14]) was “inactive” in each case. Further, the call in [3], in test [5], in test [6] and in test [9] was inactive.
In the case of `CC(=O)[C@@]1(O)CC[C@H]2[C@@H]3CCC4=CC(=O)CC[C@]4(C)[C@H]3CC[C@@]21C`, the Potency result in [1], in test [2], in test [4], in test [7], in test [8] and in test [10] was “inactive” each time. For the same compound, the Potency entry (in test [11]; in [15]; with Papain (Carica papaya); in test [14]) was “inactive” each time. For the same compound, the result in test [3], in test [5], in test [6] and in test [9] was inactive.
`CN1CCN(C2=Nc3ccccc3Oc3ccc(Cl)cc32)CC1`: the Potency result in test [1], in test [2], in test [4], in test [7], in test [8] and in test [10] was “inactive” in each case. The Potency entry (in [13]; with Papain (Carica papaya)) was “inactive” throughout. Also, the compound was classed as inactive in [3], in [5], in test [6] and in [9]. Further, the max response in [16] is 14.4%. For the same compound, the Potency in test [12] was 3.89 µM (active).
